{"source": "PubChem BioAssay AID1851", "about": "(National Center for Advancing Translational Sciences (NCATS), 2009)", "note": "In all, about 16,000 compounds went through this assay and about 5,100 (32%) were called active. Inconclusive results (about 25%) are left out. Calls follow the shape of the dose curve; as a rule, active = well fitted curve in the direction sought with a large enough effect; inconclusive = small, poorly fitted or top-dose-only effect, or effect the other way; inactive = no such curve, though single readings can be large or run the other way. The list shows a part of the results. % is scaled to controls: 0 for no effect and ±100 for the full control effect."}
{"molecular_target": "Cytochrome P450 3A4 (Homo sapiens) (UniProt P08684)", "sequence (P08684 whole entry, looked up)": "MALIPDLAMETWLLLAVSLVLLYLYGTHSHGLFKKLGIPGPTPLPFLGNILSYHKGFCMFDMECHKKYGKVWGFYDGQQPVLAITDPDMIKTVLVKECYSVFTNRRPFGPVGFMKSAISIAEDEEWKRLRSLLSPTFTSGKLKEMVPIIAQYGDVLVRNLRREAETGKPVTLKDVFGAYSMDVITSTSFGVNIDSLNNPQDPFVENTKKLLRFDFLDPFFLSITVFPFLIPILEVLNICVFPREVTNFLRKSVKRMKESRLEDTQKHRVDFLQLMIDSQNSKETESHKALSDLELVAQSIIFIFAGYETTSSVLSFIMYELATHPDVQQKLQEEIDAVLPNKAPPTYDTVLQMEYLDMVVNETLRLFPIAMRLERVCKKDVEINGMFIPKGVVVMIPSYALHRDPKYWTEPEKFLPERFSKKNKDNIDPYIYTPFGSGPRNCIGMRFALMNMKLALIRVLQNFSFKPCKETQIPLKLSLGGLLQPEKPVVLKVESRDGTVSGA", "assay": "Cytochrome panel assay with activity outcomes", "conditions": "recombinant CYP, pro-luciferin dealkylation, luminescence, p450-cyp3a4; series mostly up to 57.1 µM"}
{"smiles": "CC(C)(C)NC(=O)NC(=O)CSc1nnc2ccccn12", "AC50": "inactive"}
{"smiles": "NC(N)=NC(N)=Nc1ccccc1", "note": "(tested in a mixture with another compound)", "activity, negative = inhibition": "-12.3% [at 11.4 µM] (inactive)"}
{"smiles": "CCC(C)C(NS(=O)(=O)c1ccc(C)cc1)C(=O)Oc1ccc2c3c(c(=O)oc2c1)CCC3", "note": "(centres undefined)", "AC50": "7.94 µM (active)"}
{"smiles": "COc1cccc(Cn2c(=O)cnc3cnc(Nc4cccc(OC)c4)nc32)c1", "AC50": "2 µM (active)"}
{"smiles": "CCCSC1=C(C#N)C(c2cccnc2)C(C(=O)OCC)=C(c2ccccc2)N1", "note": "(centres undefined)", "AC50": "11.2 µM (active)"}
{"smiles": "CCCCn1nc2cc(C(=O)NCC3CC3)ccc2c1OCC", "AC50": "inactive"}
{"smiles": "C=CCn1c(=O)c2c(nc(-c3ccc(S(=O)(=O)O)cc3)n2C)n(C)c1=O", "AC50": "inactive"}
{"smiles": "C[C@@H](C(=O)Nc1ccc2ccccc2c1)[C@H]1C[C@]1(C)[C@H](NP(=O)(c1ccccc1)c1ccccc1)c1ccccc1", "AC50": "2 µM (active)"}
{"smiles": "COc1cc(NC(=S)Nc2ccc(S(=O)(=O)N3CCOCC3)cc2)cc(OC)c1OC", "AC50": "15.8 µM (active)"}
{"smiles": "COc1cc(C=O)ccc1OCCCOc1ccccc1C(=O)O", "AC50": "inactive"}
{"smiles": "CC(c1ccccc1C(O)c1ccccc1)N(C)C", "note": "(centres undefined)", "AC50": "inactive"}
{"smiles": "COc1ccccc1NC(=O)c1ccc(-n2cccn2)nc1", "AC50": "inactive"}
{"smiles": "COC(=O)Cn1c(C(=O)N2CCCC2)cc2c1C[C@H]1CN(C(=O)c3ccccc3)[C@@](Cc3ccc(F)cc3)(C(=O)OC)[C@@H]21", "AC50": "3.16 µM (active)"}
{"smiles": "Cn1c(=O)c2cc(S(=O)(=O)NCCC(=O)NCCc3ccc(Cl)cc3)ccc2n(C)c1=O", "AC50": "12.6 µM (active)"}
{"smiles": "O=c1c(-c2ccc(Cl)cc2)nc2cnc(N3CCNCC3)nc2n1Cc1cccs1", "AC50": "5.01 µM (active)"}
{"smiles": "OC[C@@H]1O[C@@H](n2cnc3c(SCc4ccccc4)ncnc32)[C@@H](O)[C@H]1O", "activity, negative = inhibition": "7.88% [at 11.4 µM] (inactive)"}
{"smiles": "Cc1noc(C)c1C(=O)OCC(=O)NC(c1ccccc1)c1ccccc1", "activity, negative = inhibition": "-8.57% [at 2.29 µM] (inactive)"}
{"smiles": "CCOC(=O)C[n+]1c(C)sc2ccc(OC)cc21", "AC50": "3.55 µM (active)"}
{"smiles": "CCNc1ncc2nc(-c3cc(F)cc(F)c3)c(=O)n(CCC#N)c2n1", "AC50": "inactive"}
{"smiles": "COc1ccc(-c2cc(C3CCN(c4ccc(C(C)=O)cc4[N+](=O)[O-])CC3)[nH]n2)cc1", "AC50": "4.47 µM (active)"}
{"smiles": "COc1cc(/C=C(/C#N)c2nc3ccccc3[nH]2)ccc1OCC(=O)Nc1ccccc1C", "AC50": "1.26 µM (active)"}
{"smiles": "CN(C)C(=O)c1ccc(-c2nc(N(C)Cc3ccco3)c3ccccc3n2)cc1", "AC50": "inactive"}
{"smiles": "O=C(O)[C@@H]1C[C@@H](C(=O)O)N1", "AC50": "inactive"}
{"smiles": "NCCCNCCCCNCCCN", "AC50": "inactive"}
{"smiles": "CC(C)CO/N=C1/[C@H]2O[C@@H]2[C@@H](O)[C@H]2[C@H]1CCn1c(=O)n(C)c(=O)n12", "activity, negative = inhibition": "-9.68% [at 11.4 µM] (inactive)"}
{"smiles": "COC(=O)c1sccc1NC(=O)CSc1ccc(Cl)cc1", "activity, negative = inhibition": "-2.63% [at 2.29 µM] (inactive)"}
{"smiles": "CC(C)NC(=O)N1CCC2(CC1)CCN(S(C)(=O)=O)CC2", "AC50": "inactive"}
{"smiles": "CCC1CCCCN1Cc1cc(OC)c(O)c([N+](=O)[O-])c1", "note": "(centres undefined)", "AC50": "inactive"}
{"smiles": "COc1cccc(CNC(=O)C2CCN(S(=O)(=O)N3CCCCC3)CC2)c1", "AC50": "22.4 µM (active)"}
